Source: PubChem BioAssay (NCI)
Compounds without any hit were thinned out: in the full panel of roughly 83,000, 20% have a hit.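 48-hour exposure, single concentration, 96-well plates; percent growth endpoint where 0 means no net growth. Active: below 10.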 Values without a mark were called inactive. Calls of active or inactive are those of the source.

Key:
Test in all cases: NCI-60 one-dose screen, 48 h (100 = growth as untreated, 0 = no growth, -100 = all killed)
Details in all cases: 10 µM unless noted
T-47D breast = system: T-47D breast
BT-549 breast = system: BT-549 breast
MDA-MB-435 melanoma = system: MDA-MB-435 melanoma
SW-620 colon = system: SW-620 colon
MCF7 breast = system: MCF7 breast
HCT-116 colon = system: HCT-116 colon
HCC-2998 colon = system: HCC-2998 colon
KM12 colon = system: KM12 colon

Row | SMILES | growth (T-47D breast) | growth (BT-549 breast) | growth (MDA-MB-435 melanoma) | growth (SW-620 colon) | growth (MCF7 breast) | growth (HCT-116 colon) | growth (HCC-2998 colon) | growth (KM12 colon)
1 | CNCCCNCCCCNCCCN1C(=O)c2ccc3c4c(ccc(c24)C1=O)C(=O)N(CCCNCc1ccccc1OC)C3=O | 8.96% (active) | 57.8% | 1.07% (active) | 19.8% | 7.86% (active) | 11.1% | 31.5% | 12%
2 | CC(=O)/C(=C\c1c(-c2ccccc2)[nH]c2ccccc12)S(=O)(=O)c1ccccc1 | 13% | 16.9% | 5.41% (active) | 12.1% | 10.1% | 9.03% (active) | 4.79% (active) | -10.1% (active)
3 | CC(C)OCC1CO1 (configuration not stated) | 104% | 106% | 102% | 96.4% | 99.6% | 100% | 120% | 98.3%
4 | COc1ccc(-c2cc(C#N)c(NNC(C)=O)[nH]2)cc1 | 165% | 119% | 107% | 115% | 110% | 92% | 105% | 107%
5 | Cc1ccc2c(c1)C(=O)CCS2 | 106% | 101% | 104% | 97.1% | 93.3% | 103% | 99.6% | 108%
6 | COc1cc(CNC(=O)CCCC/C=C/C(C)C)ccc1OCc1nnc(Nc2ccccc2F)o1 | 65% | 76.9% | 100% | 98.9% | 66.9% | 53.5% | 90.8% | 78.8%
7 | CCOC(=O)C(C)C(C)(O)c1ccccc1 (configuration not stated) | 97.3% | 105% | 102% | 114% | 93.6% | 97.1% | 84.4% | 97.7%
8 | COc1cc(OC)c(NC(=O)n2ncc3cc(Nc4ncnc5ccccc45)ccc32)cc1Cl | 97.3% | 78.1% | 105% | 116% | 98.1% | 101% | 89.7% | 104%
9 | [N-]=[N+]=Nc1ncc(-c2ccc(C(F)(F)F)cc2)c(NC2CCCCCC2)n1 | 21.3% [100 µM] | 45.4% [100 µM] | 19.1% [100 µM] | 27.2% [100 µM] | 16.3% [100 µM] | 16% [100 µM] | 39.7% [100 µM] | –
10 | Cc1ccc(NCc2cn(-c3ccc(C(=O)O)cc3)nc2-c2ccc(C(=O)O)cc2)cc1 | 98.6% | 108% | 107% | 110% | 93.6% | 100% | 101% | 93.9%
11 | CC1(C)NC(=S)NC1=O | 91.6% | 103% | 110% | 96.9% | 99.2% | 102% | 112% | 108%
12 | CCOC(=O)C1=C(C(F)(F)F)NC(=O)NC1CN1C(=O)c2ccccc2C1=O (configuration not stated) | 111% | 108% | 108% | 105% | 108% | 112% | 101% | 115%
13 | Cc1ccc2c(O)c(O)cc(NC(C)CCCN)c2n1 (configuration not stated) | 63.3% | 91.1% | 114% | 73.2% | 13.3% | 34.7% | 60.4% | 109%
14 | CC1=C(C)C[C@]2(C(=O)O[C@H]3CCCC[C@@H]32)[S@](=O)C1 | 105% | 91.6% | 103% | 110% | 95% | 108% | 95% | 101%
15 | COc1cc(NC(=O)CSc2nc3ccc(Cl)cc3c(=O)n2-c2ccc(F)cc2)cc(OC)c1OC | 72.6% | 95.9% | 90.8% | 95.4% | 87.5% | 79.4% | 105% | 85.2%
16 | Nc1ccc(S(=O)(=O)c2ccc(NO)cc2)cc1 | 96.9% | 80% | 97.3% | 104% | 95.1% | 98.9% | 92.6% | 116%
17 | Cc1c(Cc2ccccc2)c(=O)oc2c(C)c(OCc3n[nH]c(=S)o3)ccc12 | 53.1% | 96.9% | 61.5% | -7.67% (active) | 14.5% | 6.37% (active) | 94.9% | 43.1%

Row | SMILES | growth (T-47D breast) | growth (BT-549 breast) | growth (MDA-MB-435 melanoma) | growth (SW-620 colon) | growth (MCF7 breast) | growth (HCT-116 colon) | growth (HCC-2998 colon) | growth (KM12 colon)
18 | CCC(C)[C@H](NC(=O)Nc1cc(C(F)(F)F)cc(C(F)(F)F)c1)C(=O)N[C@@H](Cc1cn(C)cn1)C(=O)OC (some centres not stated) | -63.1% [100 µM] (active) | -94.5% [100 µM] (active) | -91.6% [100 µM] (active) | -58.3% [100 µM] (active) | -60.1% [100 µM] (active) | -93.1% [100 µM] (active) | -89.9% [100 µM] (active) | –
19 | CCCCCSc1ccc2nc(NC(=O)OCC)sc2c1 | 29.7% | 37.2% | -47% (active) | 19.6% | 13.9% | 26% | 55% | 19.7%
20 | COc1ccccc1Cn1cc2c(c1)-c1oncc1CC2 | 52% | 67.4% | -53.7% (active) | 27% | 13.4% | 9.05% (active) | -43.1% (active) | 6.78% (active)
21 | Nc1cc(N)c2nc(NCCc3ccc(Cl)c(Cl)c3)cnc2c1 | -27.2% (active) | 96.6% | -50% (active) | 51.3% | -43.5% (active) | -42.5% (active) | 44.7% | 35.6%
22 | CCCCN(CCCC)c1ccc(C(=O)O)cc1 | 94.7% | 97% | 102% | 107% | 98.6% | 97.3% | 100% | 103%
23 | CC(=O)c1nn(-c2ccc(C)cc2)cc1C(=O)c1cc2c(ccc3ccccc32)oc1=O | 75.2% | 85.5% | 99% | 100% | 87.5% | 89.4% | 103% | 95.1%
24 | CCOC(=O)c1csc(-c2ccc(COC(=O)c3ccccc3)o2)n1 | 102% | 116% | 101% | 112% | 92.9% | 99.8% | 105% | 112%
25 | O=C(O)c1ccc(Br)nc1 | 99.1% | 106% | 103% | 97.1% | 93.8% | 98% | 104% | 107%
26 | CCC(C)(CC)c1ccc(O)c(C)c1 | 101% | 98.9% | 109% | 107% | 99% | 96.6% | 116% | 107%
27 | CCOC(=O)C1=C(c2ccccc2)NC(=O)NC1CN1C(=O)c2ccccc2C1=O (configuration not stated) | 99% | 129% | 114% | 107% | 98.3% | 99.6% | 62.9% | 113%
28 | COc1cc(/C=C/C(=O)/C=C(/C=C/c2ccc(OC(C)=O)c(OC)c2)OB(F)F)ccc1OC(C)=O | 41.9% | 37.3% | 41% | 17.5% | 21.5% | 6.64% (active) | 100% | 73.8%
29 | N/C(=N\O)c1ccncc1 | 102% | 98.3% | 100% | 105% | 97.2% | 102% | 95.8% | 102%
30 | CNc1nc2ncn(C)c2c(=O)[nH]1 | 91.4% | 88.7% | 94.6% | 95.7% | 96% | 100% | 90.7% | 86.8%
31 | COc1ccc(-c2nc(SCC(C)C)nc(Nc3ccc([N+](=O)[O-])cc3)c2C#N)cc1 | 92.6% | 104% | 101% | 84.8% | 90.2% | 60.1% | 107% | 99.9%
32 | COc1ccc(/C=N/c2cc(C(C)(C)C)nn2-c2ccccc2)cc1 | 85.8% | 128% | 95.5% | 101% | 88.8% | 92.8% | 132% | 104%
33 | O=C(CN1CCN(c2cccc(Cl)c2)CC1)N1CCN(c2nnc(-c3ccc(Cl)cc3)c(-c3ccc(Cl)cc3)n2)CC1 | 50.1% | 87.8% | 72.3% | 76.7% | 55.4% | 53.5% | 83.6% | 57.6%
